Assay outcomes from PubChem BioAssay.
S1P3 antagonist: S1P3 receptor antagonists, primary screen, cell-based. CHO S1P3 NFAT-BLA reporter, FRET fluorescence, antagonist mode. inhibition, % at 4.98 µM. 170,000 compounds, 0.27% hits. AID 485, 2006. Sphingosine 1-phosphate receptor 3 (Homo sapiens), Q99500;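 active = inhibition above the plate cutoff, the mean inhibition of test wells on that plate plus 3 SD, cut at about 28% in these data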;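 note: cells challenged with S1P at its EC80 of 0.8 µM; blue over green emission ratio from cleaved BLA substrate after 4 h stimulation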
Target sequence (Q99500 whole entry, looked up): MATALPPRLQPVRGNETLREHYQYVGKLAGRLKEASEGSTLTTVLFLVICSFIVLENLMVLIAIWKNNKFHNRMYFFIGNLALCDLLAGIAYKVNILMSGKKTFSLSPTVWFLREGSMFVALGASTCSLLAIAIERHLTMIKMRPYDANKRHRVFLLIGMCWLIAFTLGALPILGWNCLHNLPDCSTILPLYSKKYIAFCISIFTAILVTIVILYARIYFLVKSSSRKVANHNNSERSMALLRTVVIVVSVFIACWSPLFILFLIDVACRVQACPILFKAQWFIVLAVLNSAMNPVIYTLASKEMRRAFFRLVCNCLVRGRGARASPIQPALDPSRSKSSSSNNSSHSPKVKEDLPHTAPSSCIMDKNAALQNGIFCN
GALR2 blocker: GALR2 antagonists in receptor-expressing cells, primary screen; Galanin receptor type 2 (Homo sapiens), O43603; antagonist mode; inhibition, % at 4 µM; 140,000 compounds, 0.39% hits; in the data active = inhibition above about 27%;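 note: cells stimulated with galanin 1-16 at roughly its EC80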
S1P4 antagonist: S1P4 receptor antagonists, primary screen, cell-based. Sphingosine 1-phosphate receptor 4 (Homo sapiens), O95977. S1P4-expressing cells, antagonist mode, reporter read-out. inhibition, % at 4.98 µM. 220,000 compounds, 0.26% hits. AID 1510, 2009; in the data active = inhibition above about 29%
GALR2 ag: GALR2 receptor agonists, primary screen, cell-based; 140,000 compounds, 0.48% hits; Galanin receptor type 2 (Homo sapiens), O43603; AID 803, 2007; activation, % (no concentration beside the values); GALR2-expressing cells, agonist activation read-out; in the data active = activation above about 5%, passing the limit was not always enough
S1P4 ag: S1P4 receptor agonists, primary screen, cell-based | 220,000 compounds, 0.35% hits | S1P4-expressing cell line, agonist reporter assay | Sphingosine 1-phosphate receptor 4 (Homo sapiens), O95977 | activation, % at 4.98 µM; in the data active = activation above about 11%
S1P4 ag conf: S1P4 receptor agonists, retest, confirmation, cell-based, high throughput; S1P4 agonist cell-based reporter assay; AID 1523, 2009; shares compounds with S1P4 ag; 740 compounds, 7% hits; activation, % at 4.98 µM; in the data active = activation above about 12%
S1P1 ag: S1P1 receptor agonists, human, counter-screen for S1P4 agonist project, cell-based; shares compounds with S1P4 ag; S1P1 agonist cell-based assay, activation; activation, % at 4.98 µM; 740 compounds, 4% hits; AID 1563, 2009; in the data active = activation above about 21%
Numbers stand for hits; i = inactive; nt = no result given. Compounds with a hit are over-represented: about 1.3% of the library has one in this group of screens.

SMILES | S1P3 antagonist | GALR2 blocker | S1P4 antagonist | GALR2 ag | S1P4 ag | S1P4 ag conf | S1P1 ag
COc1ccc(CCNC2CC(=O)N(CCc3ccc(OC)c(OC)c3)C2=O)cc1OC (stereo not drawn) | i | i | i | i | i | nt | nt
Cc1ccc(S(=O)(=O)Nc2ccc3nc(C)sc3c2)cc1 | nt | i | i | i | i | nt | nt
COCCCNC(=O)c1ccc(Cn2c(=O)c3ccccc3n(Cc3ccccc3C)c2=O)cc1 | nt | i | i | i | i | nt | nt
CC1CC(NC(=O)CCn2c(=O)oc3ccccc32)CC(C)(C)C1 (stereo not drawn) | i | i | i | i | 12 | i | i
COc1cccc(Cn2c(=S)[nH]c3ccc(N4CCOCC4)cc3c2=O)c1 | nt | i | i | i | i | nt | nt
COc1ccc(CCN2C(=O)CC(NCc3ccc4c(c3)OCO4)C2=O)cc1OC (stereo not drawn) | i | i | i | i | 19 | i | i
Cc1ccc(-c2nc3ccccc3[nH]2)s1 | i | i | i | i | i | nt | nt
Clc1ccc2c(c1)C(N1CCNCC1)Cc1ccccc1S2 (stereo not drawn) | nt | i | i | i | i | nt | nt
COC(=O)COc1cccc2c(=O)n(CC(=O)NCc3ccc(F)cc3)ccc12 | i | nt | i | nt | i | nt | nt
CCCn1c(SCC(=O)Nc2ccc3c(c2)CCC3)n[nH]c1=O | i | i | i | i | 16 | i | i
Cc1nn(C)cc1/C=N/NC(=S)Nc1ccc(Cl)cc1Cl | i | i | i | i | 15.4 | i | i
CCc1nnc(NC=C2C(=O)OC(C)(C)OC2=O)s1 | i | i | i | i | 18.5 | i | i
O=C(NCC(c1ccco1)N1CCN(c2ccccc2)CC1)OCc1ccccc1 (stereo not drawn) | i | i | i | i | i | nt | nt
Cc1ccc(NC(=O)C(OC(=O)c2ccc(O)cc2)c2ccccc2)cc1Cl (stereo not drawn) | i | i | i | i | i | nt | nt
COc1ccc(C2NC(=O)C(C#N)=C(S)N2c2cccc(C)c2)cc1OC (stereo not drawn) | i | nt | i | nt | 15.3 | i | i
O=c1cc(CSc2nc(NCc3ccccc3)c3ccccc3n2)nc2ccc(Cl)cn12 | i | i | i | i | 28 | i | i
CCC(C)[C@H](NC(=O)OC(C)(C)C)C(=O)N/N=C/c1ccc2cc(OC)ccc2n1 (stereo partly drawn) | i | i | i | i | 89.7 | i | i
O=C(CNc1ccccc1OC(F)F)N1CCc2ccccc21 | i | nt | i | nt | i | nt | nt
O=c1[nH][nH]c2nc(C(F)(F)F)cc(C(F)(F)F)c12 | i | i | i | i | 67 | i | i
c1ccc(CSCc2nc3ccccc3[nH]2)cc1 | i | i | i | i | i | nt | nt
COCCNC(=O)c1ccccc1NC(=O)Cc1ccccc1[N+](=O)[O-] | i | nt | i | nt | 235 | i | i
O=C(COC(=O)c1c2c(nc3ccccc13)CCN(Cc1ccccc1)C2)Nc1c(F)cccc1F | i | i | i | i | 58 | i | i
CC1C/C(=N/O)C(C)CN1 (stereo not drawn) | nt | i | i | i | i | nt | nt
O=C(Cc1cccs1)Nc1cccc(-c2ccc3nncn3n2)c1 | i | nt | i | nt | i | nt | nt
Clc1ccccc1/C=N/NC1=Nc2cccc3cccc1c23 | i | i | i | i | i | nt | nt
SMILES | S1P3 antagonist | GALR2 blocker | S1P4 antagonist | GALR2 ag | S1P4 ag | S1P4 ag conf | S1P1 ag
CCCCC(=O)NCCc1ccc(OC)cc1 | nt | i | i | i | 26 | i | i
COc1ccccc1OCC(=O)N/N=C1/C=C(C)CC1 | i | nt | i | nt | i | nt | nt
Cc1cccc(C)c1Nc1nnc(SCC(=O)c2ccc(Br)s2)s1 | i | i | i | i | 34 | i | i
S=c1[nH]nc(-c2cc(-c3ccccc3)n[nH]2)n1/N=C/c1ccccc1 | i | nt | i | nt | i | nt | nt
Cc1cc(C)nc(NC(=O)Cc2ccc([N+](=O)[O-])cc2)c1 | i | i | i | i | 30 | i | i
Cc1ccc(S(=O)(=O)N(C)C)cc1-n1c(SCC(=O)Nc2ccccc2)nc2ccccc2c1=O | i | i | i | i | i | nt | nt
CCCNS(=O)(=O)c1cc(Cl)ccc1OC | i | nt | i | nt | 17 | i | i
NC(=O)c1ccc(NC(=O)COC(=O)c2c3c(nc4ccccc24)/C(=C\c2cccs2)CCC3)cc1 | i | i | i | i | i | nt | nt
N=c1c(C(=O)NCc2ccc(F)cc2)cc2c(=O)n3ccccc3nc2n1CC1CCCO1 (stereo not drawn) | i | i | i | 14.4 | 12.9 | 14.4 | i
Cc1nc(SCC(=O)NC2CCCC2)[nH]c(=O)c1Cc1ccccc1 | nt | i | i | i | 51 | i | i
COCCCn1c(=N)c(C(=O)NCC2CCCO2)cc2c(=O)n3ccccc3nc21 (stereo not drawn) | i | i | i | 18.7 | 11.5 | i | i
O=C(CNC(=S)N(Cc1ccccc1F)C1CCCCC1)NCC1CCCO1 (stereo not drawn) | i | nt | i | nt | i | nt | nt
Cc1ccc(NC(=O)CSc2nnc(CNC(=O)c3cccs3)o2)cc1 | i | nt | i | nt | i | nt | nt
COc1cccc(N=c2oc3cc(O)ccc3cc2C(=O)NCC2CCCO2)c1 (stereo not drawn) | i | nt | i | nt | 17 | i | i
Cc1oc2cc(OC(=O)c3ccco3)ccc2c(=O)c1-c1nc2ccccc2n1C | i | i | i | i | 11.9 | i | i
CC1Cc2ccccc2N1C(=O)CSc1nc2c(c(=O)n(C)c(=O)n2C)n1Cc1ccccc1 (stereo not drawn) | i | i | i | i | i | nt | nt
COCCNC(=O)c1ccc2c(=O)n(Cc3ccco3)c(SCC(=O)NC3CCCC3)nc2c1 | nt | i | i | i | 12 | i | i
COCCNC(=O)Cn1c(=O)n(CCCCCC(=O)Nc2ccccc2)c(=O)c2sccc21 | i | i | i | i | 21 | i | i
COc1ccc([N+](=O)[O-])cc1NC(=O)Cc1ccc(Cl)cc1 | i | i | i | i | 15 | i | i
Nc1c(Cl)ncnc1NCCc1ccc(O)cc1 | i | nt | i | nt | i | nt | nt
CC(C)NC(=O)C1COc2ccccc2O1 (stereo not drawn) | i | nt | i | nt | 64 | i | i
CS(=O)(=O)N1CCN(c2ccc(NC(=O)c3ccc([N+](=O)[O-])o3)cc2)CC1 | i | nt | i | nt | i | nt | nt
CC(C)(C)c1ccc(OC(=O)CN2C(=O)C3C4CCC(C4)C3C2=O)cc1 (stereo not drawn) | i | i | i | i | i | nt | nt
CCCCC(=O)NC(Nc1ccc(C)cn1)(C(=O)OCC)C(F)(F)F (stereo not drawn) | nt | i | i | i | 17.7 | i | i
O=S(=O)(c1ccccc1)c1ccc(C(F)(F)F)cn1 | i | nt | i | nt | 35 | i | i
SMILES | S1P3 antagonist | GALR2 blocker | S1P4 antagonist | GALR2 ag | S1P4 ag | S1P4 ag conf | S1P1 ag
O=C(Cn1cnc2ccccc21)N1CCN(S(=O)(=O)c2ccccc2)CC1 | i | nt | i | nt | 15 | i | i
O=C1c2cccc3c(N4CCCCC4)ccc(c23)C(=O)N1CCO | nt | i | i | i | i | nt | nt
S=C(Nc1cccc(Cl)c1)N1CCN(Cc2ccccc2)CC1 | i | i | i | i | i | nt | nt
COc1ccc(Cn2ccnc2)cc1[N+](=O)[O-] | i | i | i | i | 12 | i | i
CCOc1ccccc1OCCCC(=O)Nc1sccc1C(N)=O | i | i | i | i | i | nt | nt
COCCn1c(N)c(C(=O)NCC2CCCO2)c2nc3ccccc3nc21 (stereo not drawn) | nt | i | i | i | i | nt | nt
N#Cc1cc2c(=O)n3ccccc3nc2n(-c2ccccc2Cl)c1=O | i | nt | i | nt | 28.3 | 15.6 | 29.2
